According to PubChem BioAssay AID1159580 (chemical genetic matrix, 2015):
About 2,000 (36%) of roughly 5,500 compounds were called active. Roughly 18% stayed inconclusive and do not appear here. No stated cut-off is given here; in the data, active means normalized growth mostly below about 0.91 (no sharp cut-off); inconclusive means no clear call, values can overlap the other calls; inactive means mostly above about 0.92. The list shows a part of the results.

Experiment: chemical genetic growth profiling, strain panel (AID 1159580);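 further: tested at 20 µM; growth read once vehicle control cultures reached saturation at 30 °C; 1 = growth at the plate median or of vehicle wells; lower values mean less growth of the strain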
Conditions: S. cerevisiae deletion strains, growth OD
[1] = locus YAL013W, strain DEP1, active compounds read low
[2] = locus YBR229C, strain ROT2, active compounds read low
[3] = locus YDL101C, strain DUN1, active compounds read low
[4] = locus YGR078C, strain PAC10, active compounds read low
[5] = locus YJL187C, strain SWE1, active compounds read low
[6] = locus YJR043C, strain POL32, active compounds read low
[7] = locus YJR075W, strain HOC1, active compounds read low
[8] = locus YKL190W, strain CNB1, active compounds read low
[9] = locus YLR039C, strain RIC1, active compounds read low
[10] = locus YLR262C, strain YPT6, active compounds read low
[11] = locus YMR263W, strain SAP30, active compounds read low
[12] = locus YNL153C, strain GIM3, active compounds read low
[13] = locus YNL322C, strain KRE1, active compounds read low
[14] = locus YPL055C, strain LGE1, active compounds read low
[15] = locus YPL241C, strain CIN2, active compounds read low

Measured: normalized growth

CC1(C)C(O)CC(=O)C2(C)C1CC(O)C1(C)C2CCC2(C)C(c3ccoc3)OC(=O)C3OC321 (stereo unspecified)
inactive: [1] 1 | locus YAL021C, strain ccr4, active compounds read low 0.99 | locus YAL026C, strain drs2, active compounds read low 1.02 | locus YAL030W, strain snc1, active compounds read low 1 | locus YBL061C, strain skt5, active compounds read low 1 | locus YBR009C, strain hhf1, active compounds read low 0.999 | locus YBR021W, strain FUR4, active compounds read low 0.931 | locus YBR023C, strain chs3, active compounds read low 0.99 | locus YBR171W, strain sec66, active compounds read low 0.995 | [2] 1 | locus YBR231C, strain swc5, active compounds read low 0.999 | locus YBR279W, strain paf1, active compounds read low 0.997 | locus YCL011C, strain gbp2, active compounds read low 1 | locus YCL016C, strain dcc1, active compounds read low 1.01 | locus YCL029C, strain bik1, active compounds read low 1 | locus YCL061C, strain MRC1, active compounds read low 0.993 | locus YCL069W, strain vba3, active compounds read low 1.03 | locus YCR088W, strain abp1, active compounds read low 0.989 | locus YDL005C, strain med2, active compounds read low 0.99 | locus YDL035C, strain GPR1, active compounds read low 0.989 | locus YDL040C, strain nat1, active compounds read low 0.997 | locus YDL074C, strain BRE1, active compounds read low 0.976 | [3] 1.01 | locus YDL185W, strain tfp1, active compounds read low 1.02 | locus YDL192W, strain arf1, active compounds read low 0.988 | locus YDR001C, strain nth1, active compounds read low 0.999 | locus YDR069C, strain doa4, active compounds read low 1 | locus YDR101C, strain arx1, active compounds read low 1 | locus YDR137W, strain rgp1, active compounds read low 0.997 | locus YDR159W, strain sac3, active compounds read low 0.973 | locus YDR162C, strain NBP2, active compounds read low 1 | locus YDR195W, strain ref2 0.939 | locus YDR297W, strain sur2, active compounds read low 0.985 | locus YDR318W, strain mcm21, active compounds read low 1 | locus YDR334W, strain swr1, active compounds read low 0.998 | locus YDR335W, strain msn5, active compounds read low 1 | locus YDR388W, active compounds read low 1.01 | locus YDR392W, strain spt3, active compounds read low 0.989 | locus YDR502C, strain sam2, active compounds read low 1.02 | locus YEL003W, strain gim4, active compounds read low 0.997 | locus YEL037C, strain rad23, active compounds read low 1.02 | locus YEL061C, strain CIN8 (second series), active compounds read low 0.995 | locus YER015W, strain faa2, active compounds read low 1 | locus YER016W, strain bim1, active compounds read low 1 | locus YER110C, active compounds read low 1.01 | locus YER111C, strain swi4, active compounds read low 0.99 | locus YER155C, strain BEM2 (second series), active compounds read low 0.998 | locus YER155C, strain BEM2, active compounds read low 1 | locus YER167W, strain BCK2, active compounds read low 0.998 | locus YFR010W, strain ubp6, active compounds read low 1.01 | locus YGL078C, strain dbp3, active compounds read low 1.03 | locus YGL086W, strain mad1, active compounds read low 1 | locus YGL167C, strain pmr1, active compounds read low 1.01 | locus YGL173C, strain kem1, active compounds read low 0.994 | locus YGL227W, strain vid30, active compounds read low 0.986 | locus YGL240W, strain doc1, active compounds read low 0.973 | locus YGL248W, strain PDE1, active compounds read low 1 | locus YGL253W, strain hxk2, active compounds read low 1 | [4] 1.01 | locus YGR135W, strain pre9, active compounds read low 1.03 | locus YGR229C, strain SMI1, active compounds read low 1.12 | locus YGR252W, strain gcn5, active compounds read low 0.986 | locus YHR013C, strain ard1, active compounds read low 0.996 | locus YHR027C, strain rpn1, active compounds read low 0.987 | locus YHR079C, strain IRE1 (second series), active compounds read low 1.01 | locus YHR094C, strain hxt1, active compounds read low 1.01 | locus YHR129C, strain ARP1, active compounds read low 0.999 | locus YHR142W, strain chs7, active compounds read low 1.02 | locus YHR200W, strain rpn10, active compounds read low 1 | locus YIL066C, strain RNR3, active compounds read low 0.995 | locus YIL073C, strain SPO22, active compounds read low 1.05 | locus YIL125W, strain kgd1, active compounds read low 1 | locus YIR030C, strain dcg1, active compounds read low 1.01 | locus YJL092W, strain hpr5, active compounds read low 1.01 | locus YJL095W, strain BCK1 (second series), active compounds read low 1.02 | locus YJL095W, strain BCK1, active compounds read low 1.01 | locus YJL115W, strain asf1, active compounds read low 0.993 | locus YJL129C, strain trk1, active compounds read low 0.978 | locus YJL134W, strain LCB3, active compounds read low 1.01 | locus YJL154C, strain vps35, active compounds read low 1 | locus YJL164C, strain tpk1, active compounds read low 1.02 | locus YJL166W, strain qcr8, active compounds read low 0.994 | locus YJL168C, strain set2, active compounds read low 1.01 | locus YJL187C, strain SWE1 (second series), active compounds read low 1.02 | [5] 0.996 | [6] 0.987 | [7] 0.997 | locus YKL009W, strain mrt4, active compounds read low 0.977 | locus YKL068W, active compounds read low 1.01 | locus YKL085W, strain MDH1 (second series), active compounds read low 1 | locus YKL085W, strain MDH1, active compounds read low 1 | locus YKL160W, strain elf1, active compounds read low 1.01 | [8] 1 | locus YKR001C, strain vps1, active compounds read low 0.993 | locus YKR026C, strain gcn3, active compounds read low 0.992 | locus YKR091W, strain srl3, active compounds read low 1 | locus YLL001W, strain dnm1, active compounds read low 1.01 | locus YLL026W, active compounds read low 0.997 | locus YLL041C, strain sdh2, active compounds read low 0.997 | locus YLR027C, strain aat2, active compounds read low 0.984 | [9] 0.95 | locus YLR058C, strain SHM2, active compounds read low 1.01 | locus YLR102C, strain apc9, active compounds read low 1.02 | locus YLR221C, strain rsa3, active compounds read low 0.991 | locus YLR258W, strain gsy2, active compounds read low 1.01 | locus YLR262C, strain YPT6 (second series), active compounds read low 0.998 | [10] 1 | locus YLR268W, strain sec22, active compounds read low 1.01 | locus YLR320W, strain mms22, active compounds read low 1 | locus YLR342W, strain FKS1, active compounds read low 0.984 | locus YLR357W, strain rsc2, active compounds read low 0.99 | locus YLR370C, strain arc18, active compounds read low 1.01 | locus YLR371W, strain rom2, active compounds read low 0.984 | locus YLR384C, strain iki3, active compounds read low 0.999 | locus YLR418C, strain cdc73, active compounds read low 1 | locus YML016C, strain PPZ1, active compounds read low 0.999 | locus YML032C, strain rad52, active compounds read low 1 | locus YML120C, strain ndi1, active compounds read low 1.01 | locus YML124C, strain tub3, active compounds read low 1.01 | locus YMR058W, strain fet3, active compounds read low 1.01 | locus YMR078C, strain ctf18, active compounds read low 1.01 | locus YMR125W, strain sto1, active compounds read low 0.992 | locus YMR129W, active compounds read low 1.01 | locus YMR205C, strain PFK2, active compounds read low 0.982 | locus YMR223W, strain ubp8, active compounds read low 1.01 | locus YMR231W, strain pep5, active compounds read low 1 | [11] 1.02 | locus YMR307W, strain GAS1, active compounds read low 0.975 | locus YNL067W, strain RPL9B, active compounds read low 1.04 | locus YNL071W, strain lat1, active compounds read low 0.996 | locus YNL128W, strain TEP1, active compounds read low 1.02 | [12] 1.03 | locus YNL209W, strain ssb2, active compounds read low 0.995 | locus YNL233W, strain BNI4, active compounds read low 1 | locus YNL248C, strain rpa49, active compounds read low 0.99 | locus YNL250W, strain rad50, active compounds read low 1.02 | locus YNL271C, strain bni1, active compounds read low 1.01 | locus YNL298W, strain CLA4, active compounds read low 1.02 | locus YNL307C, strain MCK1, active compounds read low 1.01 | locus YNL322C, strain KRE1 (second series), active compounds read low 0.998 | [13] 1.01 | locus YNR049C, strain mso1, active compounds read low 0.997 | locus YNR052C, strain pop2, active compounds read low 1.02 | locus YOL012C, strain htz1 0.761 | locus YOL147C, strain pex11, active compounds read low 1.01 | locus YOR001W, strain rrp6, active compounds read low 0.984 | locus YOR061W, strain CKA2, active compounds read low 1.01 | locus YOR069W, strain VPS5, active compounds read low 1.01 | locus YOR070C, strain gyp1, active compounds read low 0.993 | locus YOR080W, strain dia2, active compounds read low 0.997 | locus YOR083W, strain WHI5, active compounds read low 1.01 | locus YOR106W, strain vam3, active compounds read low 1.02 | locus YOR136W, strain idh2, active compounds read low 1.01 | locus YOR144C, strain elg1, active compounds read low 1.01 | locus YOR184W, strain ser1, active compounds read low 1.01 | locus YOR265W, strain rbl2, active compounds read low 1.01 | locus YOR270C, strain vph1, active compounds read low 1.03 | locus YOR290C, strain snf2, active compounds read low 1.02 | locus YOR316C, strain cot1, active compounds read low 1.01 | locus YPL051W, strain arl3, active compounds read low 1.01 | [14] 0.989 | locus YPL078C, strain atp4, active compounds read low 1.01 | locus YPL106C, strain sse1, active compounds read low 0.988 | locus YPL240C, strain hsp82, active compounds read low 1.01 | [15] 1.01 | locus YPR119W, strain clb2, active compounds read low 1 | locus YPR141C, strain kar3, active compounds read low 1.01 | locus YPR163C, strain tif3, active compounds read low 1.01 | locus YPR167C, strain met16, active compounds read low 1.01 | strain wtn01, active compounds read low 0.997

CN1c2ccccc2C(=O)/C(=N/Nc2ccccc2F)S1(=O)=O
inactive: [1] 1 | [2] 1.02 | [3] 1.02 | locus YDR150W, strain NUM1, active compounds read low 1.04 | locus YEL061C, strain CIN8, active compounds read low 1.01 | [4] 1.02 | locus YHR030C, strain SLT2, active compounds read low 0.991 | locus YHR087W, strain rtc3, active compounds read low 1.01 | [5] 0.997 | [6] 1.01 | [7] 1.02 | [8] 1 | [9] 0.999 | locus YLR058C, strain SHM2 (second series), active compounds read low 1.02 | locus YLR085C, strain ARP6, active compounds read low 0.965 | [10] 1.01 | locus YML094W, strain GIM5, active compounds read low 0.995 | locus YMR219W, strain ESC1, active compounds read low 1.01 | [11] 1.01 | [12] 1.02 | locus YNL298W, strain CLA4 (second series), active compounds read low 0.995 | [13] 1.01 | locus YNR030W, strain Alg12, active compounds read low 0.997 | [14] 1.03 | [15] 0.993 | locus YPR135W, strain CTF4, active compounds read low 1.06
